Our source for the Potency values is PubChem BioAssay AID504534 (National Center for Advancing Translational Sciences (NCATS), 2011).

Records with an inconclusive call do not appear. A call without a number means that no potency is given here. Calls of active or inactive are those of the source. The call rests on the fitted dose curve; in most records, active means well fitted curve in the direction sought with a large enough effect; inconclusive means small, poorly fitted or top-dose-only effect, or another doubt; inactive means no such curve, though single readings can be large or run the other way.
Potency means the concentration at half of the fitted maximal effect.

This experiment is described as follows: Secondary Assay for Inhibitors of Human Cdc-like kinase 4 (Clk4): HEK-293 Cell Viability Assay.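 Further: cytotoxic hits lower the ATP light signal so activity reflects loss of viability.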 The following applies: HEK-293 viability, ATP luminescence (CellTiter-Glo), 24/48 h; series mostly up to 46.1 µM. The protocol: NIH Molecular Libraries Probe Production Centers Network [MLPCN] NIH Chemical Genomics Center [NCGC] MLPCN Grant: 1R03MH084827-01 Assay Submitter (PI): Tom Misteli NCGC Assay Overview: Cytotoxicity of the active compounds in the Clk4 screens was assessed using the CellTiter-Glo Luminescent Cell Viability Assay kit (Promega, USA) in the HEK-293 (ATCC) cell line. CellTiter-Glo measures the intracellular ATP present in metabolically active cells using Ultra-Glo as the luciferase to detect ATP levels. In brief, the luciferase in the buffer catalyzes the oxidation of luciferin to oxyluciferin and light which is dependent on ATP. […] Wells treated with various concentrations of cycloheximide (Sigma) and DMSO, and wells with media alone were used as positive and negative controls, respectively. […] [1] http://www.promega.com/tbs/tb288/tb288.pdf
NCGC Assay Protocol Summary: HEK-293 cells were grown in a flask up to 80% confluence. Cells were trypsinized, washed, and resuspended in MEM Eagle + 10% FBS + 1% pen-strep media at a concentration of 120 cells/uL. Five uL/well of cell solution was dispensed into a 1536-well assay plates (Greiner, solid white medium-binding plates) with Aurora Discovery BioRAPTR Flying Reagent Dispenser (FRD; Beckton-Dickenson). Cells were pre-incubated at 37 degree Celsius, 5% CO2 for four hours. Compound and control solutions (23nL) were then transferred to the assay plate using the Kalypsys 1536-pin tool. Assay plates were re- incubated at 37 degree Celsius, 5% CO2. After 24 or 48 hours, five uL of CellTiter Glo detection reagent was added. Luminescence signal was read with Perkin Elmer ViewLux plate reader after 30 min room temperature incubation.
`Cc1ccc(CNc2ncnc3ccc(-c4ccoc4)cc23)o1`: the Potency entry is “inactive”.
For `CC(O)c1ccc(-c2ccc3ncnc(NCCc4cnc[nH]4)c3c2)o1` (stereo not given) the value was “inactive”; for `Clc1ccccc1-c1ccc2ncnc(NCc3ccc4c(c3)OCO4)c2c1`, “inactive”.
On to `CN1CCN(c2ncc3nc(-c4cn(C)c5ccccc45)c(=O)n(Cc4cccs4)c3n2)CC1`, for which the Potency is 8.88 µM (active).
For `CN(C)CCNc1ncnc2ccc(-c3ccc4c(c3)OCO4)cc12` the value was “inactive”; for `Cc1ccc(CNc2ncnc3ccc(-c4ccc(C(=O)O)o4)cc23)o1`, “inactive”; for `COc1cccc(-c2ccc3ncnc(NCc4cc(C)cs4)c3c2)c1`, “inactive”.
For `Clc1cccc(-c2ccc3ncnc(NCc4cccs4)c3c2)c1` the value was “inactive”; for `CCOC(=O)c1ccc(-c2ccc3ncnc(NCCc4cnc[nH]4)c3c2)o1`, “inactive”; for `c1nc(N2CCOCC2)c2cc(-c3ccc4c(c3)OCO4)ccc2n1`, “inactive”.
`COc1cccc(Nc2ncc3nc(-c4cn(C)c5ccccc45)c(=O)n(CCC#N)c3n2)c1`: the Potency is 7.91 µM (active).
`Fc1cccc(CNc2ncnc3ccc(-c4ccc5c(c4)OCO5)cc23)c1`: the Potency result was “inactive”.
For `Cn1ccc2cc(-c3ccc4ncnc(NCc5ccc6c(c5)OCO6)c4c3)ccc21` the value was “inactive”; for `c1coc(-c2ccc3ncnc(NCc4cccs4)c3c2)c1`, “inactive”; for `Cc1cccc(CNc2ncnc3ccc(-c4cccc(Cl)c4)cc23)c1`, “inactive”.
For `CN(C)CCCNc1ncnc2ccc(-c3ccc4c(c3)OCO4)cc12` the value was “inactive”.
With `Cc1nc(CSc2ncnc3ccc(-c4ccc5c(c4)OCO5)cc23)cs1`, the Potency entry was “inactive”.
As to `CN1CCCC1CCNc1ncnc2ccc(-c3ccc4c(c3)OCO4)cc12` (stereo not given), the Potency result was “inactive”.
For `Cc1csc(CNc2ncnc3ccc(-c4ccoc4)cc23)c1` the value was “inactive”; for `Cc1ccsc1CN(C)c1ncnc2ccc(-c3ccc(COC(=O)N(C)C)o3)cc12`, “inactive”; for `Cc1nc(CCNc2ncnc3ccc(-c4ccc5c(c4)OCO5)cc23)cs1`, “inactive”.
For the molecule `Cc1cccc(CNc2ncnc3ccc(-c4ccc5c(ccn5C)c4)cc23)c1`, the Potency entry was “inactive”.
For `c1nc(NCc2ccc3c(c2)OCO3)c2cc(-c3ccoc3)ccc2n1` the value was “inactive”; for `Cn1ccc2cc(-c3ccc4ncnc(NCc5cccnc5)c4c3)ccc21`, “inactive”.
For `Cc1ccc(CN(C)c2ncnc3ccc(-c4ccc(CO)o4)cc23)o1` the value was 12.5 µM (active); for `O=C(O)c1ccc(-c2ccc3ncnc(NCc4nccs4)c3c2)o1`, “inactive”.
For `c1csc(CCNc2ncnc3ccc(-c4ccc5c(c4)OCO5)cc23)c1` the value was “inactive”.
Turning to `COc1cccc(-c2ccc3ncnc(NCc4cccs4)c3c2)c1`, the Potency entry was “inactive”.
For `NCCNc1ncnc2ccc(-c3ccc4c(c3)OCO4)cc12` the value was “inactive”; for `Cc1ccc(CNc2ncnc3ccc(-c4ccc5c(c4)OCO5)cc23)s1`, “inactive”.
In the case of `Fc1cccc(CNc2ncnc3ccc(-c4cccc(Cl)c4)cc23)c1`, the Potency result was “inactive”.
For `Cc1csc(CNc2ncnc3ccc(-c4ccc(C(=O)O)o4)cc23)n1` the value was “inactive”; for `CCCNc1ncnc2ccc(-c3ccc4c(c3)OCO4)cc12`, “inactive”.
For `C[C@@H](O)c1ccc(-c2ccc3ncnc(NCc4cccs4)c3c2)o1` the value was “inactive”.
As for `c1cncc(-c2ccc3ncnc(NCc4ccc5c(c4)OCO5)c3c2)c1`, the Potency entry was “inactive”.
For `c1cncc(CNc2ncnc3ccc(-c4ccco4)cc23)c1` the value was “inactive”; for `Clc1cccc(-c2ccc3ncnc(NCc4ccc5c(c4)OCO5)c3c2)c1`, “inactive”.
For `Cc1ccsc1CNc1ncnc2ccc(-c3ccc4c(c3)OCO4)cc12` the value was “inactive”; for `Cc1occc1-c1ccc2ncnc(NCc3ncc[nH]3)c2c1`, “inactive”.
For `Cc1cccc(CNc2ncnc3ccc(-c4ccoc4)cc23)c1` the value was “inactive”.
